High-throughput results: PubChem, National Center for Advancing Translational Sciences (NCATS)
KB-3-1 cytotox: KB-3-1 parental cell cytotoxicity; 400,000 compounds, 1.4% hits; KB-3-1 viability, CellTiter-Glo ATP luminescence, 72 h; Potency, µM (top dose mostly 46.1 µM), hits mostly cytotoxic; AID 1347075; further: nearly all actives have a fitted effect of over 60% in size
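Screening of KB-3-1 cells (DMEM, 10% FBS, phenol-red free) ran from lowest to highest compound concentration; after 72 h at 37 °C viability was read luminescently and curves fitted.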
KB-V1 MDR tox: KB-V1 MDR subline cytotoxicity; KB-V1 MDR cells viability, CellTiter-Glo, 72 h; Potency, µM (titrated, usually from 46.1 µM), hits mostly cytotoxic; 400,000 compounds, 3.4% hits; AID 1347076; further: nearly all actives have a fitted effect of over 60% in size
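Luminescent ATP read-out (CellTiter-Glo, 10 min) measures survival of drug-selected KB-V1 MDR cells after 72 h, 37 degrees C compound exposure. Medium: phenol-red-free DMEM, 10% FBS. Values from fitted concentration-response curves.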
HT1080NT lethal: kills 2HG-producing HT-1080-NT fibrosarcoma cells. HT-1080-NT fibrosarcoma viability, CellTiter-Glo ATP luminescence, 48 h. 360,000 compounds, 1.6% hits. Potency, µM (top dose mostly 46.1 µM), most hits filed as cytotoxic;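 further: NT is the 2HG producing partner of a matched IDH1 knockdown line; nearly all actives have a fitted effect of over 55% in size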
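Viability of the 2HG-overproducing fibrosarcoma line after 48 hours of compound exposure at 37 degrees C was determined by luminescence with CellTiter-Glo, and concentration-effect curves were then fitted and categorized.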
SW480 rereplic: inducers of DNA re-replication in SW480 colon cancer cells; SW480 DNA re-replication, Hoechst DNA content imaging, 48 h; Potency, µM (highest dose often 46.1 µM), actives largely listed as activators; 340,000 compounds, 1.8% hits; AID 624297; further: nearly all actives have a fitted effect of over 55% in size
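SW480 cells exposed to compounds for 48 hr at 37 C, 5% CO2, then Hoechst-stained 40 min. Nuclear DNA content imaged by fluorescence scanning (405 nm excitation, 500-530 nm emission); re-replication scored as increased high-intensity nuclei.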
HT1080 IDH1KD tx: toxicity to HT-1080 IDH1 knockdown cells (counter line) | AID 686971 | Potency, µM (top dose mostly 46.1 µM), most hits filed as cytotoxic | 360,000 compounds, 2% hits | HT-1080 IDH1 knockdown viability, ATP luminescence, 48 h
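In this qHTS, HT-1080 cells depleted of IDH1 are exposed for 48 h at 37 °C to compound titrations. Toxicity is scored from CellTiter-Glo luminescence, with DMSO as full viability and medium alone as none.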
MCF10A rerep: DNA re-replication induction in MCF 10a cells; Potency, µM (top dose mostly 46.1 µM), hits mostly activators; MCF 10A DNA re-replication, Hoechst nuclear intensity, 48 h; AID 624296; 350,000 compounds, 2.9% hits; further: nearly all actives have a fitted effect of over 50% in size
Numbers stand for hits; 0 = inactive; ? = inconclusive; - = not tested or not shown; [ ] = remark or other dose. Compounds with a hit are over-represented: about 7.9% of the library has one in this group of screens. The call rests on the fitted dose curve; in most records, active means well fitted curve in the direction sought with a large enough effect; inconclusive means small, poorly fitted or top-dose-only effect, or another doubt; inactive means no such curve, though single readings can be large; an effect the other way counts as inactive or inconclusive.

SMILES	KB-3-1 cytotox	KB-V1 MDR tox	HT1080NT lethal	SW480 rereplic	HT1080 IDH1KD tx	MCF10A rerep
CC(=O)Nc1cc(Br)ccc1O	0	0	0	0	0	0.73µM
O=c1cc(CCl)[nH]c2nc3ccccc3n12	0	0	18µM	18µM	?	?
COC1C(CO)OC(n2c3c(Cl)cccc3c3c4c(c5c6cccc(Cl)c6[nH]c5c32)C(=O)NC4=O)C(O)C1O (stereo not given)	8.2µM	0	4.61µM	1.64µM	5.8µM	0
COc1ccc(-c2cn[nH]c2-c2ccc(O)cc2O)cc1OC	0	0	0	0	0	0
O=C(Nc1ccon1)c1ccc(OC2CCCC2)cc1	0	18µM	0	0	0	0
CC(C)Nc1nc(-c2ccccn2)nc(-c2ccccc2)c1C#N	0	0	0	?	0	0
COc1ccc(Cn2c(CCC(=O)Nc3ccc(CC#N)cc3)nc3cccnc32)cc1	0	2.6µM	?	0	?	0
CC(C)c1nnc(NC(=O)c2ccc(N3C(=O)CCC3=O)cc2)s1	0	0	0	0	0	0
O=C(NC(=S)Nc1ccc(S(=O)(=O)N2CCCC2)cc1)c1cccs1	0	10µM	0	0	0	0
COC(=O)c1cc(NC(=O)c2cccc(C(F)(F)F)c2)c(=O)oc1C	0	0	0	0	0	0
COc1ccc(-c2cc(C(F)F)n3ncc(C(=O)N4CCN(C)CC4)c3n2)cc1	0	0	0	0	0	0
Nc1cc(=O)nc(SCC(=O)N2CCN(c3ccccc3)CC2)n1-c1ccccc1	0	0	0	0	0	0
O=C(N/N=C/c1cc([N+](=O)[O-])ccc1O)C(O)(c1ccccc1)c1ccccc1	?	0	0	21µM	?	?
C=C(C)COc1ccc(-c2[nH]ncc2-c2ccccc2OC)c(O)c1	?	?	18.4µM	?	18.4µM	14.6µM
Cc1ccc(C(c2nnnn2Cc2ccccc2)N2CCN(Cc3ccccc3)CC2)cc1 (stereo not given)	?	0	0	0	?	16µM
Cn1c(CCN2CCCC2)nc2cc(NS(=O)(=O)c3ccc(Cl)cc3)ccc21	?	0	0	20.6µM	?	?
Cc1ccc(N(CC(=O)Nc2ccc(S(=O)(=O)N3CCOCC3)cc2)S(C)(=O)=O)cc1C	0	23µM	0	0	0	0
CCN1CCS/C1=C/C=C/C1=[N+](CC)CCS1	?	0	-	0	-	0
CCOC(=O)c1c(C)[nH]c(C(=O)COC(=O)COc2ccc(OC)cc2)c1C	0	18µM	0	0	0	0
CCOC(=O)[C@]12CCCC=C1N(CCc1ccc(OC)c(OC)c1)C(=O)[C@H](CC(=O)NCCCCc1ccccc1)C2	?	21µM	?	-	?	-
CC(=O)Nc1nc2ccccc2n1CCOc1ccccc1	?	0	0	0	0	?
CCNS(=O)(=O)c1ccc(NC(=O)Cn2cc([N+](=O)[O-])cn2)cc1	0	0	0	0	0	0
C[n+]1ccc(/C=C/c2ccccc2O)c2ccccc21	0	?	0	0	?	?
Cc1ccc2c(c1)nnn2C1CCN(S(=O)(=O)c2ccc(C(=O)NC3CCCC3)cc2)CC1	0	?	0	0	0	0
Cc1ccc(C(=O)N/N=C/c2nc3ccccc3n2C)cc1	?	?	8.9µM	0	10µM	0
SMILES	KB-3-1 cytotox	KB-V1 MDR tox	HT1080NT lethal	SW480 rereplic	HT1080 IDH1KD tx	MCF10A rerep
COc1ccc(C2=Nn3c(nnc3-c3cccnc3)SC2)cc1OC	0	?	0	0	0	0
CCOC(=O)c1ccccc1NC(=O)Nc1ccc(OC)c(OC)c1	0	0	0	0	0	0
COc1ccccc1C(CCNCc1ccccc1)c1ccc(OC(C)C)cc1 (stereo not given)	?	0	?	?	?	18µM
CC(C)OCCCNc1ncc2c(n1)CC(c1ccccc1)CC2=O (stereo not given)	0	?	0	0	0	0
CCOc1ccc(C(=O)Nc2ccc(NC(=O)c3cccs3)cc2)cc1[N+](=O)[O-]	0	0	0	0	0	0
Oc1c(N=NC(=S)Nc2ccccc2F)c2ccccc2n1Cc1ccccc1Cl	4.11µM	0	13µM	0	0	0
CCN(CC)c1ccc(C(=O)OCC(=O)Nc2ccccc2-c2ccccc2)cc1	0	?	0	?	0	?
Cn1nnnc1Sc1ncnc2scc(-c3ccccc3Br)c12	0	0	-	?	-	0
COc1ccc(CNS(=O)(=O)CCNC(=O)c2cccc(OC)c2)cc1	0	16µM	0	0	0	0
CC(C)/C=C1\CC/C(=C\c2ccc(N(C)C)cc2)C1=O	0	?	0	?	0	?
Cc1cnc(NC(=O)c2ccc(-c3ccc([N+](=O)[O-])cc3)o2)s1	0	0	0	0	0	0
COc1ccc(S(=O)(=O)N2CCOCC2)cc1NC(=O)c1ccc(Cl)cc1	0	0	0	0.231µM	0	0
N#CC1=C(O)CCCn2c1nc1ccccc1c2=O	0	0	0	0	0	0
COc1ccc(C(C)=O)cc1CC1(C)C(=O)Nc2ccc(-c3ccccc3OC)cc21 (stereo not given)	0	0	0	-	0	-
CCOC(=O)c1ccc(-c2cccc(-c3cc(=O)oc4cc(OC)cc(OC)c34)c2)cc1	0	0	0	?	0	?
CC1CCCN(c2ccc(N)cc2C(N)=O)C1 (stereo not given)	0	0	0	0	0	0
Cc1ccc(-n2ncc(C(=O)N3CCN(c4cccc(C)c4)C(C)C3)c2C2CCN(C(=O)OC(C)(C)C)CC2)cc1 (stereo not given)	0	0	-	-	-	-
COc1ccc(Cn2nnnc2CN(Cc2cc3ccc(C)cc3[nH]c2=O)C2CCCC2)cc1	0	?	?	0	?	0
Cc1ccc(-c2cccc(C(=O)NCc3ccccc3)n2)c2ccccc12	?	?	?	16µM	?	?
COc1ccc(/C=N\NC(=O)c2ccc(-c3ccccc3)cc2)c(OC)c1OC	0	0	0	0	0	0
CCCn1nnc(NC(=O)/C=C/c2ccco2)n1	0	0	0	21µM	0	0
CCCn1c(N)c(N(CCOC)C(=O)c2ccc(F)cc2)c(=O)[nH]c1=O	0	0	0	0	0	0
COc1cccc(C(C(=O)NC2CCCC2)N(Cc2ccco2)C(=O)c2ccco2)c1OC (stereo not given)	0	2.91µM	?	0	0	0
COc1ccc(/C=C/C(=O)c2ccc(O)cc2)cc1COc1ccc(F)cc1	0	0	?	0	?	0
Cc1nnc(SCc2nc3ccccc3s2)n1-c1ccccc1	0	0	0	0	0	0
CN1CCC2(CC1)Nc1nc(SCc3ccc(Cl)cc3)nn1C1=C2CN(C)CC1	?	0	26µM	0	21µM	0
COc1ccc(C(=O)Nc2ccc3ccccc3c2)c(OC)c1	?	18µM	0	0	0	?
COc1cccc(C(=O)Nc2nc(-c3ccncc3)cs2)c1	0	0	0	0	0	0
COc1cccc(NC(=S)N2CCn3cccc3C2c2cccnc2)c1 (stereo not given)	0	0	0	0	0	0
